DT40 TDP1 no CPT = qHTS for Inhibitors of human tyrosyl-DNA phosphodiesterase 1 (TDP1): qHTS in cells in absence of CPT | DT40 Tdp1-/- hTDP1 cells, no CPT, ATP luminescence, 48 h | Potency, µM (series often up to 46.2 µM), for inactives: top-dose activity change, negative = growth inhibition, hits mostly inhibitors | 15% of 420,000 active; further: on the % scale 0 is the no-effect control and ±100 the full control effect; nearly all actives have a fitted effect of over 55% in size
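Readout: luminescence from CellTiter-Glo after 30 min in the dark at RT. Cells: DT40 Tdp1-/- with stable hTDP1, 400/well. Exposure: compounds alone, ≥48 hr, 37 °C.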
HT1080-NT tox = qHTS for induction of synthetic lethality in tumor cells producing 2HG: qHTS for the HT-1080-NT fibrosarcoma cell line. HT-1080-NT fibrosarcoma viability, CellTiter-Glo ATP luminescence, 48 h. Potency, µM (top dose mostly 46.1 µM), inactives show at the top dose activity, negative = less viability, usual class: cytotoxic. 1.6% of 360,000 active. AID 686970, 2013;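 further: NT is the 2HG producing partner of a matched IDH1 knockdown line; 0% = DMSO-treated cells and -100% = media-only wells without cells; nearly all actives have a fitted effect of over 55% in size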
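Luminescent CellTiter-Glo readout after 48 hours of compound exposure at 37 degrees C defined viability of HT-1080-NT cells. Activity was normalized to DMSO wells and cell-free media wells; concentration-response curves were fitted and assigned curve classes.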
DT40 TDP1 CPT = qHTS for Inhibitors of human tyrosyl-DNA phosphodiesterase 1 (TDP1): qHTS in cells in presence of CPT; chicken DT40 Tdp1-/-;hTDP1 cells + 20 nM CPT, ATP luminescence, 48 h; Potency, µM (top dose mostly 46.2 µM), for the others: at the top dose activity change, negative = growth inhibition, hits mostly inhibitors; 12% of 420,000 active; AID 686979, 2013; further: on the % scale 0 is the no-effect control and ±100 the full control effect; nearly all actives have a fitted effect of over 55% in size
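Chicken DT40 Tdp1-/- cells complemented with human TDP1, 400 cells/well, exposed to compounds plus 20 nM camptothecin for at least 48 h at 37 C; viability read as ATP content by CellTiter-Glo luminescence.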
TGFb SMAD3 inh = qHTS for Inhibitors of TGF-b | HepG2 CAGA-GFP TGF-b/SMAD3 reporter, GFP fluorescence, 18 h; TGF-beta stimulated, 500 pg/mL final | Potency, µM (doses to about 46.1 µM), for the others: at the highest dose activity, negative = inhibition, most hits filed as inhibitors | 1.2% of 410,000 active; further: on the % scale 0 is the no-effect control and ±100 the full control effect; nearly all actives have a fitted effect of over 65% in size
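GFP signal (ex488/em500-530) from TGF-beta-stimulated HEPG2 CAGA-GFP cells, 500 pg/mL final, 18 h at 37 degrees C in DMEM plus 1% FBS, normalized to unstimulated and DMSO-stimulated controls.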
HT1080 IDH1KD tx = qHTS for induction of synthetic lethality in tumor cells producing 2HG: qHTS for the HT-1080-IDH1KD cell line. HT-1080 IDH1 knockdown viability, ATP luminescence, 48 h. Potency, µM (series often up to 46.1 µM), without a hit: at the top dose activity, negative = toxicity, actives largely listed as cytotoxic. 2% of 360,000 active. AID 686971, 2013;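 further: 0% = DMSO wells and -100% = cell-free medium wells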
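Using the IDH1-knockdown HT-1080 line run in the same batch and compound series as the NT line, viability after 48 h at 37 °C was determined by CellTiter-Glo luminescence and expressed as % activity.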
HepG2 viability = qHTS for Inhibitors of TGF-b: Cytotox Counterscreen; HepG2 CAGA-GFP viability, ATP luminescence, 18 h; Potency, µM (doses to about 46.1 µM), for the others: at the top dose activity change, negative = cytotoxicity, most hits filed as cytotoxic; 0.76% of 410,000 active; AID 588856, 2011
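HepG2 CAGA-GFP cells (1000/well, DMEM with 1% FBS) received compound, then TGF-beta at 500 pg/mL final, and were incubated 18 hours at 37 degrees C. Viability was read by CellTiter-Glo luminescence. Media-only wells were set as complete cell-killing and DMSO as no toxicity.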
* marks the source's active call; other numbers are inactive results. Sampled rows, rich in hits. Any-hit rate of the full collection: about 17%. The call rests on the fitted dose curve; in most records, active means well fitted curve in the direction sought with a large enough effect; inconclusive means small, poorly fitted or top-dose-only effect, or another doubt; inactive means no such curve, though single readings can be large; an effect the other way counts as inactive or inconclusive. Potency means the concentration at half of the fitted maximal effect.

How did COc1cc(C(=O)Nc2ccc3oc(-c4cccnc4)nc3c2)cc(OC)c1OC do in these assays?
DT40 TDP1 no CPT: 21µM*; HT1080-NT tox: -4%; DT40 TDP1 CPT: 5.6µM*; TGFb SMAD3 inh: 0%; HT1080 IDH1KD tx: 14%; HepG2 viability: 29%

What do the screens show for `COc1cccc(-c2sc3ccc(OC)cc3c2C#CC2(O)CCCCC2)c1`?
DT40 TDP1 no CPT: 23µM*; HT1080-NT tox: inconclusive; DT40 TDP1 CPT: inconclusive; TGFb SMAD3 inh: inconclusive; HT1080 IDH1KD tx: inconclusive; HepG2 viability: -41%

What do the screens show for `Cc1cc(F)ccc1C(O)c1ncc(-c2cccc3ccccc23)[nH]1` (stereo unspecified)?
DT40 TDP1 no CPT: inconclusive; HT1080-NT tox: inconclusive; DT40 TDP1 CPT: inconclusive; TGFb SMAD3 inh: -15%; HT1080 IDH1KD tx: inconclusive; HepG2 viability: -28%

What do the screens show for `CCS(=O)(=O)NCCc1csc2nc(-c3ccc(OC)cc3)nn12`?
DT40 TDP1 no CPT: inconclusive; DT40 TDP1 CPT: inconclusive; TGFb SMAD3 inh: 1%; HepG2 viability: -3%

Results for CCOc1cc(/C=C2\C(=O)N(c3ccc(C(N)=O)cc3)N=C2C)ccc1OC(=O)c1cccs1 ?
DT40 TDP1 no CPT: 23µM*; HT1080-NT tox: inconclusive; DT40 TDP1 CPT: 15µM*; TGFb SMAD3 inh: 0%; HT1080 IDH1KD tx: -30%; HepG2 viability: -48%

How did CC(=O)N1CCC[C@H]1C(=O)NCC1Cc2cc(-c3cnccn3)cc(Cl)c2O1 (stereo partly specified) do in these assays?
DT40 TDP1 no CPT: -13%; DT40 TDP1 CPT: -7%

How did Cc1ccc(O)c(NC(=O)C2CC(c3c(F)cccc3Cl)=NO2)c1 (stereo unspecified) do in these assays?
DT40 TDP1 no CPT: inconclusive; HT1080-NT tox: -7%; DT40 TDP1 CPT: -19%; TGFb SMAD3 inh: -8%; HT1080 IDH1KD tx: -7%; HepG2 viability: -39%

Results for CCN(CC)CCCOc1cc2nc(N3CCCN(C)CC3)nc(NC3CCN(C)CC3)c2cc1OC ?
DT40 TDP1 no CPT: inconclusive; DT40 TDP1 CPT: inconclusive; TGFb SMAD3 inh: inconclusive; HepG2 viability: -26%

How did CC(C)C[C@H](NC(=O)N1CCn2c1nc1ccccc12)C(=O)N[C@H](Cc1ccccc1)C(=O)O do in these assays?
DT40 TDP1 no CPT: 12%; HT1080-NT tox: 10%; DT40 TDP1 CPT: 3%; TGFb SMAD3 inh: 8%; HT1080 IDH1KD tx: 2%; HepG2 viability: 1%

How did Clc1ccc2oc3c(Cl)ncnc3c2c1 do in these assays?
DT40 TDP1 no CPT: 6.5µM*; HT1080-NT tox: -15%; DT40 TDP1 CPT: 18µM*; TGFb SMAD3 inh: 1%; HT1080 IDH1KD tx: 6%; HepG2 viability: -15%

Results for COc1ccc(NCc2ccc(OC)c(Cn3ccnc3)c2)c(OC)c1 ?
DT40 TDP1 no CPT: inconclusive; HT1080-NT tox: -5%; DT40 TDP1 CPT: -29%; TGFb SMAD3 inh: 5%; HT1080 IDH1KD tx: -7%; HepG2 viability: -43%

What do the screens show for `N#Cc1nc(-c2cccs2)oc1NCc1ccc2c(c1)OCO2`?
DT40 TDP1 no CPT: inconclusive; HT1080-NT tox: -22%; DT40 TDP1 CPT: 8%; TGFb SMAD3 inh: -1%; HT1080 IDH1KD tx: -26%; HepG2 viability: 7.9µM*
